A short description of assay [1]: Nuclear factor erythroid 2-related factor 2/antioxidant responsive element (Nrf2/ARE) small molecule agonists: qHTS cell viability counter screen in human keratinocytes (AID 1919968; active = well fitted curve in the direction sought with a large enough effect in the repeat runs; an effect the other way counts as inactive or inconclusive; note: nearly all actives have a fitted effect of over 55% in size). Put shortly:
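Stably transfected HaCaT (KeratinoSens), 1,500/well. Test agents in DMSO were applied for 23 h, 37 C/5% CO2. CellTiter-Fluor was incubated 1 h before the fluorescence read.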

A short description of assay [2]: Nuclear factor erythroid 2-related factor 2/antioxidant responsive element (Nrf2/ARE) small molecule agonists: luciferase reporter gene qHTS assay in human keratinocytes (AID 1919969). Note: nearly all actives have a fitted effect of over 35% in size. Note: potency is the fitted concentration of half-maximal effect.
In assay [3] the target is Gonadotropin-releasing hormone receptor (Homo sapiens) (UniProt P30968). The assay is described as follows: Human gonadotropin-releasing hormone receptor (GnRHR) small molecule agonists, calcium flux assay in GnRHR-HEK293 cells (AID 1920063). Note: nearly all actives have a fitted effect of over 35% in size. Summed up: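 Stable human GnRHR HEK293 line. 18 h plating, then calcium dye for 1 h at 37 C. Agonist-mode compound addition from DMSO stocks; fluorescence monitored 3 min.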
(In general: Calcium assays in cells follow changes in intracellular calcium, usually with a dye or a luminescent sensor.)

In assay [4] the target is KiSS-1 receptor (Homo sapiens) (UniProt Q969F8). The assay is described as follows: Human kisspeptin (KISS1R) small molecule agonists, calcium flux assay in KISS1R-HEK293 cells (AID 1920064; active = well fitted curve in the direction sought with a large enough effect in the repeat runs; an effect the other way counts as inactive or inconclusive). Put shortly: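 After overnight (18 h) culture at 37 C/5% CO2, human KISS1R-HEK293 cells received calcium dye for 1 h, then test compound; emission at 540 nm (excitation 480 nm) was tracked for 3 min.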

Assay [5] in a line: G protein-coupled receptor (GPCR) small molecule agonists, calcium flux assay: HEK293 wild type cell line counter screen (AID 1920065). Put shortly:
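Following 18 h incubation at 37 C/5% CO2, plates got calcium dye for 1 h; compounds, ATP or DMSO were then pinned in and fluorescence followed kinetically (480/540 nm).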

A short description of assay [6]: p53 small molecule agonists, cell-based qHTS assay with human liver microsomes (AID 1963577). Summed up: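 Fluorescence of the beta-lactamase reporter in p53RE-bla cells, detected with LiveBLAzer substrate (2 h, room temperature, dark), served as the read-out after 16 h compound exposure at 37 C with human liver microsomes and NADPH, each 0.5 mg/mL final.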
A short description of assay [7]: p53 small molecule agonists, cell-based qHTS assay with rat liver microsomes (AID 1963578). Put shortly:
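Cells carrying a p53 response element–beta-lactamase reporter were plated and rested 5 h, then dosed with compound in DMSO plus rat liver microsomes and NADPH, each at 0.5 mg/mL final. After 16 h at 37 C, LiveBLAzer substrate was added for 2 h.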

Assay [8] is described as follows: p53 small molecule agonists, cell-based qHTS assay with human liver microsomes: qHTS cell viability counter screen (AID 1963579). Note: nearly all actives have a fitted effect of over 45% in size. Summed up:
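Cytotoxicity counter screen: p53RE-bla, 4,000 cells/well; 5 h settle, 37 C/5% CO2; cpd + HLM 0.5 mg/mL + NADPH 0.5 mg/mL (final); 16 h, 37 C; CellTiter-Glo, 30 min RT, luminescence.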
In general terms: Quantitative high-throughput screening tests each substance at several concentrations.

Assay [9] is described as follows: p53 small molecule agonists, cell-based qHTS assay: qHTS cell viability counter screen (AID 1963581). Note: nearly all actives have a fitted effect of over 45% in size. Put shortly:
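qHTS counter screen: 16 h compound exposure at 37 C of p53RE-bla HCT-116 cells (4,000 per well, seeded 5 h prior), cell viability by ATP luminescence.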

Assay [10] in a line: p53 small molecule agonists, cell-based qHTS assay (AID 1963582; active = well fitted activation curve with a large enough effect in the signal ratio in the repeat runs, not every such curve was filed as active; the % refers to the signal ratio). Put shortly: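 Measured: fluorescence from cleaved LiveBLAzer substrate. System: p53RE-bla cells, 16 h compound treatment at 37 C, 2 h substrate step at room temperature.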
Assay [11] addresses 5-hydroxytryptamine receptor 2A (Homo sapiens) (UniProt P28223). The assay is described as follows: 5-hydroxytryptamine receptor 2A (HTR2A) small molecule antagonists, cell-based qHTS assay (AID 1963586). Note: nearly all actives have a fitted effect of over 45% in size. Summed up:
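CHO cells stably expressing human HTR2A were plated for 18 h at 37 C, then loaded with calcium dye for 1 h. Compounds were preincubated 5 min at room temperature before DOI (4 nM solution) was added. Kinetic fluorescence was read for 3 min.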

The target is the same in assay [12]. The assay can be described thus: 5-hydroxytryptamine receptor 2A (HTR2A) small molecule agonists, cell-based qHTS assay (AID 1963587). Note: nearly all actives have a fitted effect of over 30% in size. Summed up:
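CHO cells stably expressing human HTR2A, plated 18 h, loaded with calcium dye 1 h at 37 C. Agonist mode: compounds added and intracellular calcium fluorescence recorded kinetically for 2 min at 1 sec intervals.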

Assay [13] deals with Muscarinic acetylcholine receptor M1 (Homo sapiens) (UniProt P11229). The assay can be described thus: Cholinergic receptor muscarinic 1 (CHRM1) small molecule antagonists, cell-based qHTS assay (AID 1963588). Note: nearly all actives have a fitted effect of over 40% in size. Summed up:
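Compounds were tested at 15 concentrations in three independent runs. Dye-loaded CHRM1-CHO cells were exposed 5 min at room temperature before stimulation by acetylcholine added at 50nM. Intracellular calcium was read kinetically on FDSS for 3 min.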

The nature of assay [14]: cAMP Responsive Elements (CRE) small molecule agonists, cell-based qHTS assay (AID 1963590). Put shortly:
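Test agents in DMSO were incubated 3 h at 37 C/5% CO2 with CRE-bla HEK 293T cells seeded 18 h earlier; LiveBLAzer B/G FRET substrate was added and read after 2 h at room temperature.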

Assay [15] can be described thus: cAMP Responsive Elements (CRE) small molecule antagonists, cell-based qHTS assay (AID 1963591; active = well fitted inhibition curve with a large enough effect in the signal ratio in the repeat runs, not every such curve was filed as active; the % refers to the signal ratio). Put shortly: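 Reporter line CRE-bla HEK 293T in dialyzed-FBS DMEM; cells preincubated 18 h, treated 3 h with compound plus NKH477 (0.25 uM final); LiveBLAzer FRET, 2 h RT.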
The target in assay [16] is Beta-2 adrenergic receptor (Homo sapiens) (UniProt P07550). The assay can be described thus: Adrenergic beta2 receptor (ADRB2) small molecule agonists, cell-based qHTS assay (AID 1963593).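 Note: CHO cells stably overexpressing human ADRB2.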 Put shortly: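 CHO cells stably over-expressing ADRB2 were plated overnight at 37C, then dosed with compounds plus a stimulation mix containing 100uM IBMX and 25uM Ro-20-1724 for 0.5hr at room temperature. cAMP was measured by HTRF competition, 1hr.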

The target of assay [17] is D(2) dopamine receptor (Homo sapiens) (UniProt P14416). The assay can be described thus: Dopamine D2 receptor (DRD2) small molecule agonists, cell-based qHTS assay (AID 1963594). Note: nearly all actives have a fitted effect of over 35% in size. Summed up:
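HEK293 cells stably expressing human DRD2, pre-treated with PDE inhibitor Ro20-1724 (0.1 mM final) and compound 10 min at room temperature, then stimulated with NKH477 (200nM […]) for 30 min. cAMP read by HTRF (665/620 nm).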

For assay [18] the target is unchanged. The assay can be described thus: Dopamine D2 receptor (DRD2) small molecule antagonists, cell-based qHTS assay (AID 1963595; active = well fitted inhibition curve with a large enough effect in the signal ratio in the repeat runs, with a control signal flat; the % refers to the signal ratio). Summed up: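 HEK293 cells stably expressing DRD2, preincubated with 0.1 mM Ro20-1724 and compounds 10 min, were stimulated with 200 nM NKH477 plus 12 nM quinpirole for 30 min at room temperature; cAMP measured by HTRF (665/620 nm).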

Assay [19] is described as follows: p53 small molecule agonists, cell-based qHTS assay with rat liver microsomes: qHTS cell viability counter screen (AID 1963580). Note: nearly all actives have a fitted effect of over 45% in size. Summed up: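 Cytotoxicity counter screen: intracellular ATP measured by CellTiter-Glo luminescence in the same wells as the beta-lactamase reporter read, on HCT-116 p53RE-bla cells exposed 16 h at 37 C to compounds with rat liver microsomes and NADPH, each 0.5 mg/mL final.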

Assay [20] deals with Beta-2 adrenergic receptor (Homo sapiens) (UniProt P07550). The assay can be described thus: Adrenergic beta2 receptor (ADRB2) small molecule antagonists, cell-based qHTS assay (AID 1963592). Note: series mostly up to about 92 µM; nearly all actives have a fitted effect of over 50% in size. Summed up: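 Assay format: CHO-ADRB2 cells, 18-20hr seeding at 37C/5% CO2, then compound plus 1nM isoproterenol agonist mix for 0.5hr RT. Homogeneous time-resolved fluorescence cAMP detection after 1hr, expressed as 665/615 nm ratio.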

SMILES strings stand for the structures. Several values for one entry are separate records, joined by “and”; a condition that tells them apart may be missing. Equal values may be shown once. Inconclusive results are not listed. Activity calls are given as the source filed them. Unless noted, calls come from the whole dose curve.

Muscarinic acetylcholine receptor M1 (Homo sapiens), sequence (P11229 whole entry, looked up): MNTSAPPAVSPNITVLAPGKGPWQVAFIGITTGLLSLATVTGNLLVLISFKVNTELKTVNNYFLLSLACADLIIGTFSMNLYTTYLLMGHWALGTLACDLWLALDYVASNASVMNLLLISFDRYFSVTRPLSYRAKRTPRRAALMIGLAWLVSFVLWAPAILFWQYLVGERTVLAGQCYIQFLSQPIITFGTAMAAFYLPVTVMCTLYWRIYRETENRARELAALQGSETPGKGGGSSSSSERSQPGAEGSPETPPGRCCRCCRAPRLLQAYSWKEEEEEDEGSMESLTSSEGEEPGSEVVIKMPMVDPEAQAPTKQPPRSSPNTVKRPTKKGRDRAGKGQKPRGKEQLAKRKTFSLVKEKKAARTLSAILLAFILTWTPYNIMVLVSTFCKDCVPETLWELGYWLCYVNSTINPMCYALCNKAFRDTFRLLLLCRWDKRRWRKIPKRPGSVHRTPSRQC
Beta-2 adrenergic receptor (Homo sapiens), sequence (P07550 whole entry, looked up): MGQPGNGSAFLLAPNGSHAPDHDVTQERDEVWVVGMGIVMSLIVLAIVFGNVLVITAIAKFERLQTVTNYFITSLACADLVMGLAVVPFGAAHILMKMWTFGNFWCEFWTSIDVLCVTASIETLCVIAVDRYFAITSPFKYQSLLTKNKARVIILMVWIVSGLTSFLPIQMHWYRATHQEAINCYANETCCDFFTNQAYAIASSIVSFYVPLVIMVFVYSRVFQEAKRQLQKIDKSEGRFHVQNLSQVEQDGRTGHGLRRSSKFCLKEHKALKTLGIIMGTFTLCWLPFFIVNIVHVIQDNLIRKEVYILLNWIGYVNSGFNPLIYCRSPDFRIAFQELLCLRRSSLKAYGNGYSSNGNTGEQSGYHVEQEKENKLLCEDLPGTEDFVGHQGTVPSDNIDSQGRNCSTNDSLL
5-hydroxytryptamine receptor 2A (Homo sapiens), sequence (P28223 whole entry, looked up): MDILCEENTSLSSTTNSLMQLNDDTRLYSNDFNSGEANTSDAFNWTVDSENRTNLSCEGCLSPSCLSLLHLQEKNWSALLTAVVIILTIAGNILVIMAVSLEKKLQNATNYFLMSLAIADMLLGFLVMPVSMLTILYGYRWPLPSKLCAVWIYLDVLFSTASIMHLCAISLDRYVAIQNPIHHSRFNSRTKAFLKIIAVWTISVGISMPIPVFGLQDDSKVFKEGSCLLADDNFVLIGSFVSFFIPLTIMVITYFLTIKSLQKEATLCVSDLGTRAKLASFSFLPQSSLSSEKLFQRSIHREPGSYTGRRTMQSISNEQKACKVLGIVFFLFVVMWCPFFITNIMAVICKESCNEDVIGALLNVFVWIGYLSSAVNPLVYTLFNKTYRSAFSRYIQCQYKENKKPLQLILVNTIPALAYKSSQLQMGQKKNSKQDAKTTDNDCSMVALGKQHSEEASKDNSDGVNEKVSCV
KiSS-1 receptor (Homo sapiens), sequence (Q969F8 whole entry, looked up): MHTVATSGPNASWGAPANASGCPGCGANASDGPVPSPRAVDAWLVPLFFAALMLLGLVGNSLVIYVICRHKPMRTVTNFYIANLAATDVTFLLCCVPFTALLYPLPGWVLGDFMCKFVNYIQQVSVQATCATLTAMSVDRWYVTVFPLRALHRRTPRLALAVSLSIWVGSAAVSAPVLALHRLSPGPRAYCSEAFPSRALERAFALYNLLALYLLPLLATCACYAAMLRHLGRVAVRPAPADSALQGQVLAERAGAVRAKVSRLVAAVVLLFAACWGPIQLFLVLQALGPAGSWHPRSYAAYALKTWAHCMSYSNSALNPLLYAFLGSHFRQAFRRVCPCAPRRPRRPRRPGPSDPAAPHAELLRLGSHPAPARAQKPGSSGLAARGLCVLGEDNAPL
Gonadotropin-releasing hormone receptor (Homo sapiens), sequence (P30968 whole entry, looked up): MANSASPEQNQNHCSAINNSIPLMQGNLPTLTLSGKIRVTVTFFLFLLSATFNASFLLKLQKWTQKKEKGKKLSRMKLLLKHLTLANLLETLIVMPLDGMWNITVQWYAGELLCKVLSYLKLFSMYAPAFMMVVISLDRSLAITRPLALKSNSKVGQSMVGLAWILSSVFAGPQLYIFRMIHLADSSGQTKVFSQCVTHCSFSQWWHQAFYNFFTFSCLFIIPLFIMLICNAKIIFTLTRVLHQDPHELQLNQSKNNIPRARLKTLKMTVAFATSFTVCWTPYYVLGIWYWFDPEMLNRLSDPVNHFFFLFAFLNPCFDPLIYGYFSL
D(2) dopamine receptor (Homo sapiens), sequence (P14416 whole entry, looked up): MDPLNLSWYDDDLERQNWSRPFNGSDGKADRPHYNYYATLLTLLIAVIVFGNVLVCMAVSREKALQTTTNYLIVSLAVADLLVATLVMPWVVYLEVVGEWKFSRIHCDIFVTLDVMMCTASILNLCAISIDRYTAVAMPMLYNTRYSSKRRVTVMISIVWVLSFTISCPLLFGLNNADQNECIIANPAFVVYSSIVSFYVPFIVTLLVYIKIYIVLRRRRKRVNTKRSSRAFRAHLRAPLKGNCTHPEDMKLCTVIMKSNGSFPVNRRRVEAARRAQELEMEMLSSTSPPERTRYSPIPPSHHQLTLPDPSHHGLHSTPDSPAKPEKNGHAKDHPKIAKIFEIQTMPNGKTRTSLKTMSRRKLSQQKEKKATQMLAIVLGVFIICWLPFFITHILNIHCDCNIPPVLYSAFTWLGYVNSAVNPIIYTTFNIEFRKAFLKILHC

Turning to `C/C=C/c1ccc(OCC)c(O)c1`, the Potency entry in [1], in [2], in assay [3], in [4], in assay [5] and in [6] was “inactive” each time. The Potency result in assay [7], in assay [8], in assay [9], in [10], in assay [11] and in assay [12] was “inactive” throughout. Moreover, the Potency entry in [13], in [14], in [15], in assay [16], in [17] and in assay [18] was “inactive” in each case.
On to `Nc1ncnc2nc[nH]c12`, for which the Potency result in assay [1], in assay [2], in assay [3], in [4], in assay [5] and in assay [6] was “inactive” throughout. Also, the Potency entry in assay [7], in assay [19], in [9], in assay [10], in assay [11] and in [12] was “inactive” each time. In addition, the Potency result in assay [13], in assay [14], in [15], in assay [20], in [16] and in assay [17] was “inactive” throughout. Besides, the Potency entry in [18] is “inactive”.
For `COc1cc([C@@H]2c3cc4c(cc3[C@H](O)[C@H]3COC(=O)[C@H]23)OCO4)cc(OC)c1OC`, the Potency entry in [1], in [3], in assay [4], in [5], in [6] and in [7] was “inactive” each time. For the same compound, the Potency entry in [19], in assay [10], in assay [20], in [16], in [17] and in assay [18] was “inactive” in each case. For the same compound, the Potency in assay [2] was 54.4 nM (active) and 53.1 nM (active).
In the case of `C=CCc1ccc(OC)c(OC)c1`, the Potency entry in [1], in [2], in [3], in assay [4], in assay [5] and in [6] was “inactive” each time. Also, the Potency entry in assay [7], in assay [19], in assay [9], in [10], in assay [12] and in [13] was “inactive” throughout. Moreover, the Potency entry in assay [14], in [15], in assay [20], in [17] and in assay [18] was “inactive” throughout.
For the compound `COc1ccc2[nH]cc(CCNC(C)=O)c2c1`, the Potency entry in assay [1], in assay [2], in assay [3], in assay [4], in assay [5] and in [6] was “inactive” each time. Also, the Potency result in assay [7], in [19], in [9], in [10], in assay [14] and in assay [15] was “inactive” throughout. Further, the Potency result in assay [20], in assay [16], in assay [17] and in [18] was “inactive” in each case.
On to `COc1ccc(Cl)cc1C(=O)NCCc1ccc(S(=O)(=O)NC(=O)NC2CCCCC2)cc1`, for which the Potency result in assay [1], in assay [2], in assay [3], in assay [4], in assay [5] and in assay [6] was “inactive” throughout. Further, the Potency entry in assay [7], in assay [8], in [9], in [10], in assay [20] and in [17] was “inactive” in each case. The Potency result in assay [18] was “inactive”.
On to `NCCOCCO`, for which the Potency result in [1], in assay [2], in [3], in assay [4], in assay [5] and in [6] was “inactive” in each case. Moreover, the Potency result in assay [8], in assay [19], in assay [9], in [10], in assay [11] and in [12] was “inactive” throughout. In addition, the Potency result in assay [13], in [14], in assay [15], in assay [20], in assay [16] and in assay [17] was “inactive” each time. In addition, the Potency result in [18] was “inactive”.
Take `O=S(=O)(O)c1ccc2ccccc2c1`: the Potency result in assay [1], in [2], in assay [3], in assay [4], in assay [5] and in assay [6] was “inactive” each time. The Potency entry in assay [7], in [8], in assay [9], in assay [11], in assay [12] and in assay [13] was “inactive” in each case. Also, the Potency entry in assay [14], in [15], in assay [20], in assay [16] and in assay [18] was “inactive” each time.
